WRN inhibitor: inhibitors of human WRN helicase | Q14191 | WRN helicase unwinding, fluorescent forked duplex, kinetic | 360,000 tested, 0.46% active | Potency, µM (top dose mostly 114 µM), most hits filed as inhibitors; note: nearly all actives have a fitted effect of over 55% in size
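Primary qHTS, 1536-well format. 20 nM WRN + compound, 15 min RT; start with 100 nM forked fluorophore/quencher duplex, 2 mM ATP (final); kinetic read ex 525/em 598 nm.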
POLK inh: blocks human DNA polymerase kappa activity. Q9UBT6. purified Pol kappa, fluorescent DNA synthesis assay, 10 min. Potency, µM (titrated, usually from 107 µM), actives largely listed as inhibitors. 400,000 tested, 0.53% active
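50 nM final substrate added after 15 min RT preincubation of 10 nM Pol kappa with compound; fluorescence read at 0 and 10 min.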
Pol beta inh: inhibitors of human DNA polymerase beta; Pol beta primer extension/strand displacement, fluorescence kinetic; Potency, µM (series often up to 114 µM), most hits filed as inhibitors; P06746; 340,000 tested, 1.3% active
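Pol beta (10 nM) was preincubated with compound for 15 min at room temperature. The reaction was then started with 50 nM substrate and read immediately and after a further 10 min at room temperature.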
POLH inh: blocks human DNA polymerase eta activity; Potency, µM (titrated, usually from 114 µM), actives largely listed as inhibitors; Q9Y253; 390,000 tested, 1.2% active; recombinant Pol eta, fluorescent DNA replication assay; AID 588591
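Fluorescent replication assay: 50 nM final substrate added after a 15 min room-temperature compound preincubation with 10 nM enzyme. Signal taken at 0 min and again at 10 min.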
FEN1 inhibitor: inhibitors of human flap endonuclease 1. Recombinant FEN1 flap cleavage, fluorescence, 15 min. Potency, µM (series often up to 114 µM), hits mostly inhibitors. P39748. 390,000 tested, 0.35% active. AID 588795; note: nearly all actives have a fitted effect of over 65% in size
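Potency values derive from four-parameter Hill fits of normalized qHTS data. The reaction used 10 nM FEN1 preincubated 15 min at room temperature with compound, then 50 nM DNA substrate, read at 0 and 15 min.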
POLI inh: blocks human DNA polymerase iota activity; Pol iota fluorescent replication assay, 10 min; Q9UNA4; AID 588590; 390,000 tested, 1% active; Potency, µM (highest dose often 115 µM), most hits filed as inhibitors
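Fluorescent replication assay read twice, at 0 min and 10 min after adding 50 nM (final) substrate. Enzyme (10 nM) and compounds were first incubated 15 min at room temperature; enzyme-free buffer wells were negative controls.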
A number is an active result; i = inactive; ? = inconclusive; nt = no result given; ! = not active in a repeat; [ ] = another dose, or the depositor's remark. Only some compounds are listed: those with a hit (about 2.4% of all), similar ones and a draw of the others. Calls come from the whole dose curve; as a rule, active = well fitted curve in the direction sought with a large enough effect; inconclusive = small, poorly fitted or top-dose-only effect, or another doubt; inactive = no such curve, though single readings can be large; an effect the other way counts as inactive or inconclusive.

SMILES	WRN inhibitor	POLK inh	Pol beta inh	POLH inh	FEN1 inhibitor	POLI inh
CC1=NN(c2ccccc2)C(=O)/C1=C\c1c(C)[nH]n(-c2ccccc2)c1=O	i	i	i	i	i	i
Cc1cc(/C=C2/C(=N)N3C(=NC2=O)SN=C3S(C)(=O)=O)c(C)n1-c1ccccc1F	i	i	i	79µM	i	?
COc1ccc(NC2CCCN(C(=O)c3cccnc3SC)C2)cc1OC (centres undefined)	i	i	i	i	i	i
CCN(CC(=O)Nc1ccc(S(N)(=O)=O)cc1)S(=O)(=O)c1cc(C)ccc1OC	i	i	i	?	i	i
COc1ccccc1/C=C/C=N/NC(=O)c1ccc2nc[nH]c2c1	nt	nt	35µM	nt	nt	nt
CCCNC(=O)c1ccc(Cn2cc(C(F)(F)F)ccc2=O)cc1	i	i	i	i	i	89µM
COc1ccc(CNC(=O)CSc2nc3ccccc3n2C(C)=O)cc1	i	i	i	i	i	i
COc1ccc(CCNC(=O)c2cc3c(=O)n4ccccc4nc3n2C)cc1	nt	i	?	i	i	i
O=C(Cc1cccs1)Nc1ccc(N2CCOCC2)cc1	i	i	25µM	25µM	i	?
CCCc1n[nH]c2c1C(=O)CC(C)(C)C2	i	i	i	i	i	i
CC(=O)C1=C(c2ccccc2)NC(=S)NC1c1ccc(O)c(O)c1 (centres undefined)	i[11.6 µM]	i	3.98µM	?	i	17.8µM
O=C1c2ccccc2NC(c2cccc(F)c2)N1Cc1ccco1 (centres undefined)	i	i	7.94µM	i	i	i
COc1cc(N=c2ssnc2Cl)c(OC)cc1Cl	56µM!	i	i	i	?	20µM
CN(C)c1ccc(N=Nc2ccc(/C=C/c3ccnc4ccccc34)cc2)cc1	nt	i	nt	nt	25µM	?
O=C(CSc1nc2ccccc2c(=O)n1-c1ccccc1)N1CCC1	i	i	i	i	i	i
CSc1ccc(-c2nnn(Cc3ccc(C)cc3)n2)cc1	i	i	i	i	i	i
O=C1c2ccccc2-c2onc3ccc(NCc4ccco4)c1c23	?	i	?	?	8.9µM	?
CCOC(=O)C1=C(C)NC(=O)CC1c1cc2c(cc1[N+](=O)[O-])OCO2 (centres undefined)	i	i	i	i	i	i
CCCCOc1ccc(/C(O)=C2/C(=O)C(=O)N(Cc3cccnc3)C2c2ccncc2)c(C)c1 (centres undefined)	i	i	i	i	i	i
Cc1c(C(=O)N2CCN(c3ccc([N+](=O)[O-])cc3)CC2)oc2ccccc12	i	i	nt	i	i	i
COC(CNC(=O)c1ccc(-n2c(=S)[nH]c3ccccc3c2=O)cc1)OC	i	i	i	i	i	i
CCOC(=O)c1c(NC(C)=O)sc2c(OCCN(CC)CC)c(Br)ccc12	i	i	i	i	?	i
C#CCOCCOCCOCCNc1nc(N2CCN(C(=O)CCCCCCCCCCNC(=O)[C@@H](CCSC)n3cc(CCO)nn3)CC2)nc(N2CCN(C(=O)CCCCCCCCCCNC(=O)[C@H](CO)n3cc(CCCCCN)nn3)CC2)n1	50.1µM	i	nt	?	?	i
CCOc1cc(CNc2ccc(O)cc2)ccc1OCc1ccc(Cl)cc1Cl	?	i	?	17.8µM	i	8.91µM
Cc1ccc(-n2c(Cc3cccn3C)nnc2SCC(=O)NCc2ccc3c(c2)OCO3)cc1	i[11.6 µM]	i	8.9µM	i	i	?
SMILES	WRN inhibitor	POLK inh	Pol beta inh	POLH inh	FEN1 inhibitor	POLI inh
CCSC1=N/C(=C\c2ccc(-c3ccccc3[N+](=O)[O-])o2)C(=O)S1	i	i	i	i	i	i
O=C(NCc1ccco1)c1c(F)c(F)c(F)c(C(=O)NCc2ccco2)c1F	i	?	?	45µM	i	i
O=C(CCc1ccccc1)NNC(=O)c1ccc(NC(=O)c2ccccc2)cc1	i	i	22.4µM	?	i	?
CC(=O)C(C(C)=O)C1(O)C(=O)c2ccccc2C1=O	i	i	?	89.1µM	i	3.16µM
COc1ccccc1O	i	i	i	i	i	i
C1=Cc2ccccc2/C1=C\c1cccc(/C=C2\C=Cc3ccccc32)c1	nt	?	nt	nt	35µM	?
CCOC(=O)c1c(-c2ccc(C)cc2)csc1NC(=O)/C(C#N)=C/c1ccc(O)c(OC)c1	i	i	i	28µM	?	?

Assay outcomes (PubChem)
